# Test system: PPARg:RXRa IVT, anti-PPARg (NR concentration 270 nM, RXRa partner concentration 90 nM)
# Test: PBM binding z-score (relative to random genomic background probes); higher = stronger binding; sequences stand for … in GC…GCGATTGACAGCGTAGAATGAAGG
# Procedure, shortened: (§1)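 Custom Agilent 4×180K protein-binding microarrays carried double-stranded probes. Their 34-nt variable regions held direct-repeat seeds, single-nucleotide variants, half-site ablations and random human genomic background sequences. Arrays were incubated 1 h with ligand-free nuclear receptor dimers in PBS pH 7.4, 2% milk, 0.02% Triton X-100, 1 mM DTT, 0.2 mg/mL BSA and 0.4 mg/ml salmon testes DNA. Antibodies against each partner (one per run) detected binding, and scanned fluorescence was regression-normalized. Binding z-scores use random background probes as reference.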
row,Sequence,PBM binding z-score
1,TCTTGTAGATCAAACAGGTTAAGAAAGCCTGAGT,0.783
2,GCTAGTTGGTCAGTATAAGGTCACACACCGGTCG,2.3
3,ATCTCTAGGTAACAAGTTCAGAGAAAGAGAGGAC,2.66
4,TCTATTAGTTGTAGGGCAACCGACGAGTCCGTTT,2.66
5,AGAATGAAGTTATACGTAGATCAGGGAAGAAAGT,-0.385
6,TAGCCTAGGTCATTAGGCCAGTATAGTACGCATC,3.88
7,CCTTACGGGTCTCGAGGTTATAGCACGACGAGCG,0.298
8,ATACCAAGGTGATCGTAAGGTCGTTGATACTAAC,1.51
9,TTACCAAGGTGCAAGGTCGTTGATGCACGCCTTG,1.05
10,TCTTATAGGTAAACAGGTGAAAGTCCGTAAGTTA,4.49
11,ATACCAAGGTGATCGTGAGGTCCTTGATACTAAC,0.989
12,TCATATAGGTAAAGGTGATAGTCGAACGATATGA,3.38
13,AGACAAAGTTCACTAGGTAACGTAAGATTCAGCT,4.14
14,GATGCTAGGTCAGGTTGGTCAGCTAACGGGTACG,2.23
15,CCTTACTGGTCACGAGGTTATAGCACGACGAGCG,2.01
16,TCTTGTAGATCAGCAAGTTAAGAAAGCTGGCCAA,0.0775
17,TCATATAGGGAAATGCTAGGTGAAAGTCCGATCT,1.33
18,GCAAATAGGTAATACAAGGTGAAAGTCCGATTGT,2.55
19,GCTTACGGGTCAACGGTTATAGCATGAATAGAAT,4.42
20,GCGACTGGGGCATCAGCAGATTACCATAACTTAA,2.69

row,Sequence,PBM binding z-score
1,GCGACTGCGGCAAAGCAGGTTACCATAAGGTTGG,-0.26
2,GCGACTGGGGCATTAGCAGGTTACCATAACTTAA,2.83
3,ATCGCTAGGTAAAGATAGTTCAGTGAATGCAAAT,-0.329
4,TAGCCTAGGTCAGATCGGGCCAATATACGCTATA,1.37
5,CCTACCGGGCCACGAAAGGTCATTGATTCAGTGA,2.28
6,CCTTACGGGTCACTGACAGGTTATAGAATTTGGA,3.6
7,CCTTACGGGTCACTGACAGATTATAGCATTTGGA,3.85
8,TCCCGGAGGACACGAAAGGTCAGAGCTCGACATC,1.17
9,TCTCAGAGGACACGAAAGGTCAGAGCTCGACATC,1.57
10,CGTCCGAGGTCAGCAGGTCAGTGAAAGCGACGTG,4.16
11,AGAATGAGGATATTAAGATCAGGGAATTGCGGTC,0.03
12,CCTAGCAGCCCAGGGTCACTCAAGCATTTCGCTT,0.169
13,GCTGCTAGGTCAACTGTTGGTCAGCTAAAGCTCG,4.32
14,ACTGGCAGGCCAAGGGTCACTCAAGATTAGTCCG,2.2
15,CCTCGGAGGACAGAAGGTCGGAGCTGTCCGCTTT,-0.963
16,TAGCCTAGGTCAGGCGGGCCAGTATAGTGTCGGC,1.7
17,AGAATGAGGTTAAGCTCAGGGAAACAGAATACAT,2.98
18,CTTCAAAGTTCAACTAAGGTAACGTAAAGCACGC,1.44
19,TTACCAAGGTGAAGGTCTTTGATCCCTCTGTAGA,3.26
20,ATCTCTAGGTAAATTTCAGTGAAAGATCGATAGA,1.5

# Test system: PPARg DBDmut:RXRa IVT, anti-PPARg (DBD mutation: PPARg1 K132A/R137A, NR concentration 270 nM, RXRa partner concentration 90 nM)
# Test: as above
# Procedure, shortened: as §1
row,Sequence,PBM binding z-score
1,TCTTGTAGATCAAACAGGTTAAGAAAGCCTGAGT,1.28
2,GCTAGTTGGTCAGTATAAGGTCACACACCGGTCG,0.282
3,ATCTCTAGGTAACAAGTTCAGAGAAAGAGAGGAC,0.959
4,TCTATTAGTTGTAGGGCAACCGACGAGTCCGTTT,0.777
5,AGAATGAAGTTATACGTAGATCAGGGAAGAAAGT,1.2
6,TAGCCTAGGTCATTAGGCCAGTATAGTACGCATC,0.301
7,CCTTACGGGTCTCGAGGTTATAGCACGACGAGCG,-0.399
8,ATACCAAGGTGATCGTAAGGTCGTTGATACTAAC,0.685
9,TTACCAAGGTGCAAGGTCGTTGATGCACGCCTTG,-0.472
10,TCTTATAGGTAAACAGGTGAAAGTCCGTAAGTTA,1.36
11,ATACCAAGGTGATCGTGAGGTCCTTGATACTAAC,0.0116
12,TCATATAGGTAAAGGTGATAGTCGAACGATATGA,1.17
13,AGACAAAGTTCACTAGGTAACGTAAGATTCAGCT,1.01
14,GATGCTAGGTCAGGTTGGTCAGCTAACGGGTACG,-0.346
15,CCTTACTGGTCACGAGGTTATAGCACGACGAGCG,1.13
16,TCTTGTAGATCAGCAAGTTAAGAAAGCTGGCCAA,0.0136
17,TCATATAGGGAAATGCTAGGTGAAAGTCCGATCT,1.18
18,GCAAATAGGTAATACAAGGTGAAAGTCCGATTGT,0.642
19,GCTTACGGGTCAACGGTTATAGCATGAATAGAAT,2.69
20,GCGACTGGGGCATCAGCAGATTACCATAACTTAA,0.0111

row,Sequence,PBM binding z-score
1,GCGACTGCGGCAAAGCAGGTTACCATAAGGTTGG,-0.756
2,GCGACTGGGGCATTAGCAGGTTACCATAACTTAA,-0.21
3,ATCGCTAGGTAAAGATAGTTCAGTGAATGCAAAT,0.673
4,TAGCCTAGGTCAGATCGGGCCAATATACGCTATA,-0.296
5,CCTACCGGGCCACGAAAGGTCATTGATTCAGTGA,-0.376
6,CCTTACGGGTCACTGACAGGTTATAGAATTTGGA,1.19
7,CCTTACGGGTCACTGACAGATTATAGCATTTGGA,0.84
8,TCCCGGAGGACACGAAAGGTCAGAGCTCGACATC,-0.696
9,TCTCAGAGGACACGAAAGGTCAGAGCTCGACATC,-0.124
10,CGTCCGAGGTCAGCAGGTCAGTGAAAGCGACGTG,0.747
11,AGAATGAGGATATTAAGATCAGGGAATTGCGGTC,0.947
12,CCTAGCAGCCCAGGGTCACTCAAGCATTTCGCTT,-1.11
13,GCTGCTAGGTCAACTGTTGGTCAGCTAAAGCTCG,0.227
14,ACTGGCAGGCCAAGGGTCACTCAAGATTAGTCCG,-0.302
15,CCTCGGAGGACAGAAGGTCGGAGCTGTCCGCTTT,-1.7
16,TAGCCTAGGTCAGGCGGGCCAGTATAGTGTCGGC,-0.617
17,AGAATGAGGTTAAGCTCAGGGAAACAGAATACAT,0.873
18,CTTCAAAGTTCAACTAAGGTAACGTAAAGCACGC,1.35
19,TTACCAAGGTGAAGGTCTTTGATCCCTCTGTAGA,-0.214
20,ATCTCTAGGTAAATTTCAGTGAAAGATCGATAGA,1.22

# From the supplement of paper PMC6555819
